Here are results for one molecule from PubChem BioAssay AID1159580 (chemical genetic matrix, 2015).

About 2,000 (36%) of roughly 5,500 compounds were called active. Inconclusive results (about 18%) are left out. This is one part of the list. Unmarked numbers belong to inactive results. No stated cut-off is given here; in the data, active means normalized growth mostly below about 0.91 (no sharp cut-off); inconclusive means no clear call, values can overlap the other calls; inactive means mostly above about 0.92.

The test can be described thus: chemical genetic growth profiling, strain panel (AID 1159580).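 Further: tested at 20 µM; growth read once vehicle control cultures reached saturation at 30 °C; 1 = growth at the plate median or of vehicle wells.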 The settings on record: S. cerevisiae deletion strains, growth OD.

For `CC(C)N=c1cc2n(-c3ccc(Cl)cc3)c3ccccc3nc-2cc1Nc1ccc(Cl)cc1`, the normalized growth reads like this: (locus YHR030C, strain SLT2, stronger effect = lower value) 0.929; (locus YHR079C, strain IRE1, stronger effect = lower value) 0.812 (active); (locus YJL095W, strain BCK1, stronger effect = lower value) 0.869 (active); (locus YJR066W, strain TOR1, stronger effect = lower value) 0.948; (locus YLR113W, strain HOG1, stronger effect = lower value) 0.807 (active); (locus YNL183C, strain NPR1, stronger effect = lower value) 0.9. Further, the normalized growth is 0.831 (active) (locus YOR231W, strain MKK1, stronger effect = lower value) and 0.818 (active) (locus YPL256C, strain CLN2, stronger effect = lower value).
